Assay in all cases: log2 fold change, soluble protein after heating vs DMSO (PISA); higher = thermal stabilisation; K562 lysate, 10 uM; active = over 0.2 and 3.5 SD of the protein, either way, in both replicates (recomputed)
Compound in assay [1]: CCCS(=O)(=O)Nc1ccc(F)c(C(=O)c2c[nH]c3ncc(-c4ccc(Cl)cc4)cc23)c1F [vemurafenib]
An outline of the steps: (§1)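 Following dounce homogenisation of K562 pellets in PBS pH 7.4 with 1 mM MgCl2, crude extract at 1 mg/mL protein was incubated for 30 min with 10 μM compound. Aliquots were then heated for 3 min over 48°C-58°C and pooled, NP-40 was added to 0.5% at 4°C, and soluble protein was recovered as the supernatant at 21,000xg for 90 min. Channel-sum-equalised TMTpro 16plex LC-MS/MS quantified this protein. Each value, from duplicates, is a log-two fold change in thermal stability relative to solvent controls.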

Compound in assay [2]: CCCS(=O)(=O)Nc1ccc(F)c(C(=O)c2c[nH]c3ncc(Cl)cc23)c1F
A digest of the protocol: as §1

Compound in assay [3]: CCN(CCCOc1ccc2c(Nc3cc(CC(=O)Nc4cccc(F)c4)[nH]n3)ncnc2c1)CCOP(=O)(O)O [barasertib]
A digest of the protocol: as §1

Compound in assay [4]: CC[C@@H]1C(=O)N(C)c2cnc(Nc3ccc(C(=O)NC4CCN(C)CC4)cc3OC)nc2N1C1CCCC1
A digest of the protocol:
as §1

Compound in assay [5]: CC[C@@H]1C(=O)N(C)c2cnc(Nc3ccc(C(=O)N[C@H]4CC[C@H](N5CCN(CC6CC6)CC5)CC4)cc3OC)nc2N1C(C)C [volasertib]
An outline of the steps: as §1

Compound in assay [6]: CCn1c(C(=O)N(C2CC2)C2CC2)cc2c3c(ncn3C)c(Nc3cc(C)n(C)n3)nc21
A digest of the protocol:
as §1

Compound in assay [7]: CCn1cc(-c2ccnc3[nH]c(-c4cccc(CN(C)C)c4)cc23)c(-c2ccc(NC(=O)N(C)C)cc2)n1
A digest of the protocol:
as §1

Compound in assay [8]: CN1CCC(CNc2ccc3ncc(-c4cccc(OC(F)(F)F)c4)n3n2)CC1
An outline of the steps: as §1

Compound in assay [9]: CN1CCN(CCOc2cc(OC3CCOCC3)c3c(Nc4c(Cl)ccc5c4OCO5)ncnc3c2)CC1 [saracatinib]
An outline of the steps: as §1

Compound in assay [10]: CN1CCN(c2nc(C3=C(c4c[nH]c5ccccc45)C(=O)NC3=O)c3ccccc3n2)CC1 [sotrastaurin]
An outline of the steps:
as §1

Of roughly 8,800 targets only a part is listed; those with a hit were picked by preference. About 0.5% of all pairs of compound and target were hits. Unmarked numbers belong to inactive results.

UniProt Q99700, sequence (Q99700 whole entry, looked up): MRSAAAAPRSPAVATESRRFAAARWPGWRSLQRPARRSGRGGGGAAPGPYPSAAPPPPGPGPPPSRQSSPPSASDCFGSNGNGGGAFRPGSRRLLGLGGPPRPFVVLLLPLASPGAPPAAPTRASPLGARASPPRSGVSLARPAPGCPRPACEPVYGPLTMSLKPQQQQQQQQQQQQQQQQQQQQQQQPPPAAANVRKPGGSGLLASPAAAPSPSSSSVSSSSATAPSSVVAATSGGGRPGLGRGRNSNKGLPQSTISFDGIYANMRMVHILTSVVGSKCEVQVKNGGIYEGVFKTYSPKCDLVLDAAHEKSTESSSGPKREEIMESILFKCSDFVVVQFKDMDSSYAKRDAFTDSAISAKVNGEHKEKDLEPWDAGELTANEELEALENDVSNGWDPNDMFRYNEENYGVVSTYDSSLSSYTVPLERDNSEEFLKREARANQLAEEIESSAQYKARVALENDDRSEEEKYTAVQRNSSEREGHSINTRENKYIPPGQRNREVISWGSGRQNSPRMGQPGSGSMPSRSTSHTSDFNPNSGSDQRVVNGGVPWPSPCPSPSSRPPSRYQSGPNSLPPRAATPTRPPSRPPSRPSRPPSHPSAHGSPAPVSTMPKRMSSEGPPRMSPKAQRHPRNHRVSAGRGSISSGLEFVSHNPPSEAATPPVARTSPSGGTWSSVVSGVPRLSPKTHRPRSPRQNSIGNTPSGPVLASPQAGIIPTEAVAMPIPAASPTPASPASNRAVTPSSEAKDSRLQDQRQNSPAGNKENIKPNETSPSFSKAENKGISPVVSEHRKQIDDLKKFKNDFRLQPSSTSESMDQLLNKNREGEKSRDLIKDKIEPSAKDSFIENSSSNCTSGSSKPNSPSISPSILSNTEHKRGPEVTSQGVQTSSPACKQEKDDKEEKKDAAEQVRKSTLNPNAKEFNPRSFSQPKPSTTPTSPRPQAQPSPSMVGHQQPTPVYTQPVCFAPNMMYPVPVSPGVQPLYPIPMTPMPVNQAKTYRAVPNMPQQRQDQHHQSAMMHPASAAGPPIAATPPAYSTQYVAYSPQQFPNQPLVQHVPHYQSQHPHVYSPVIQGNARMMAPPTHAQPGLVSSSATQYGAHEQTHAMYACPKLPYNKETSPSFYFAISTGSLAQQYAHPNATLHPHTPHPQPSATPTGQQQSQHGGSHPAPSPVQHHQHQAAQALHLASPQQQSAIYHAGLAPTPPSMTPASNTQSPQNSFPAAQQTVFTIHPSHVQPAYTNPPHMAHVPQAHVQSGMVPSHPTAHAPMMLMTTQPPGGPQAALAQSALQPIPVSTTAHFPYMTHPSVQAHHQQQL
UniProt Q8WXE1, sequence (Q8WXE1 whole entry, looked up): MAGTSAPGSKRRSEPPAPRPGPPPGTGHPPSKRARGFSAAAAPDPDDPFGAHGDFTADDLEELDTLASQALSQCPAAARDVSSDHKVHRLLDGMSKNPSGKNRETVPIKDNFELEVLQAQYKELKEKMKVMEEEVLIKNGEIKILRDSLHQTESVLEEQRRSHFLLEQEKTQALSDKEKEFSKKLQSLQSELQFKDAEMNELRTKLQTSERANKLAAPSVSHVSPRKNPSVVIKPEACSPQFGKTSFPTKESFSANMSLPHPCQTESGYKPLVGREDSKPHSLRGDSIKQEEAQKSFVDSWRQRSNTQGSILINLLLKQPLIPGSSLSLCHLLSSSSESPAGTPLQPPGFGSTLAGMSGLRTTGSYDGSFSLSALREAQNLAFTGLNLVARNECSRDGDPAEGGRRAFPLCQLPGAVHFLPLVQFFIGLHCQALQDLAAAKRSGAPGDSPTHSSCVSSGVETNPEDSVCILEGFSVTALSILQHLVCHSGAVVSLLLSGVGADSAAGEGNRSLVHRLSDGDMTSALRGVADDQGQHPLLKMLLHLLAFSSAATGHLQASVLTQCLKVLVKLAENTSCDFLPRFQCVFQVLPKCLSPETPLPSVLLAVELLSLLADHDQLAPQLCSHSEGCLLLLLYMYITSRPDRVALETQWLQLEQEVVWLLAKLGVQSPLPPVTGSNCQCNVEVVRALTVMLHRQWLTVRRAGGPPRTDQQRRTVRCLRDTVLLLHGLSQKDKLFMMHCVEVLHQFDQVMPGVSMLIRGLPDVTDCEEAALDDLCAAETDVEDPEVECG
UniProt Q96NL8, sequence (Q96NL8 whole entry, looked up): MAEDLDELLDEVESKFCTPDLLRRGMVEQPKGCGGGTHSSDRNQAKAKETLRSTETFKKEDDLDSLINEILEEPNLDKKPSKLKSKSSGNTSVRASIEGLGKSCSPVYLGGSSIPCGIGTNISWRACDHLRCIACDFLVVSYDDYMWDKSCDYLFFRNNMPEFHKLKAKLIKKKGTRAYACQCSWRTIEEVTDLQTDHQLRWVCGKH
UniProt Q14692, sequence (Q14692 whole entry, looked up): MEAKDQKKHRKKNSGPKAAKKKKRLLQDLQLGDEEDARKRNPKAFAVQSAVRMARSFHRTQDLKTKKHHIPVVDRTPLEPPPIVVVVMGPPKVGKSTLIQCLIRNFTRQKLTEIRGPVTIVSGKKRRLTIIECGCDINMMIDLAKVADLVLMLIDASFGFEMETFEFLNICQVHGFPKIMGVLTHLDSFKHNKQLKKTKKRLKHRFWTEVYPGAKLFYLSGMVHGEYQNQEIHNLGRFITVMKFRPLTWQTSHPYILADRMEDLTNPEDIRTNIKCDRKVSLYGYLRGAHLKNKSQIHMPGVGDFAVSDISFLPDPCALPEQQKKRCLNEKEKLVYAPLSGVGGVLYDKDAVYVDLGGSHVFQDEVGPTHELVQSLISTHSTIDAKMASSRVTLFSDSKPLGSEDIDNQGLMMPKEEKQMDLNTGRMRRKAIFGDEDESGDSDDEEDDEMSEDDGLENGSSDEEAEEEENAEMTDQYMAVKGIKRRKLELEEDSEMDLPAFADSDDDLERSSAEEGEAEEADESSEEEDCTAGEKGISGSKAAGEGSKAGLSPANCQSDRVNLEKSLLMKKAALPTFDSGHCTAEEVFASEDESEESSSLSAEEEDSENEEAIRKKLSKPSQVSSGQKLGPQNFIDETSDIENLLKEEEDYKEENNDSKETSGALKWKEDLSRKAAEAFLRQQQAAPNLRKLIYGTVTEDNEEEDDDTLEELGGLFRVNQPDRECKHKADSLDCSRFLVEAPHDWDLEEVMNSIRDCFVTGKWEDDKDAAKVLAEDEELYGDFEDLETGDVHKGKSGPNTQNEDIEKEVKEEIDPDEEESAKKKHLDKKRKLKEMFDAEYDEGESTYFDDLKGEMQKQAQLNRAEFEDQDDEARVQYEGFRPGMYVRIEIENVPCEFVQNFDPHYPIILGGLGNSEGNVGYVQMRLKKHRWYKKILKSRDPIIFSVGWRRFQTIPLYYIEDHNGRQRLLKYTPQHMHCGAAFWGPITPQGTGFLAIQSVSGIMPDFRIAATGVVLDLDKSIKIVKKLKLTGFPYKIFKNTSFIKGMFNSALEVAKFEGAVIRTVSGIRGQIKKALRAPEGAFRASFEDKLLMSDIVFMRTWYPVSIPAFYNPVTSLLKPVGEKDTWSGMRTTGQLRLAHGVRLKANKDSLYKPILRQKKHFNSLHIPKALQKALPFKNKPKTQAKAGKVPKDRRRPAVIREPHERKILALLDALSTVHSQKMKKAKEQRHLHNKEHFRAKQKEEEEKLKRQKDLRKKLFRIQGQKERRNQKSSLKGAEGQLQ
UniProt O75143, sequence (O75143 whole entry, looked up): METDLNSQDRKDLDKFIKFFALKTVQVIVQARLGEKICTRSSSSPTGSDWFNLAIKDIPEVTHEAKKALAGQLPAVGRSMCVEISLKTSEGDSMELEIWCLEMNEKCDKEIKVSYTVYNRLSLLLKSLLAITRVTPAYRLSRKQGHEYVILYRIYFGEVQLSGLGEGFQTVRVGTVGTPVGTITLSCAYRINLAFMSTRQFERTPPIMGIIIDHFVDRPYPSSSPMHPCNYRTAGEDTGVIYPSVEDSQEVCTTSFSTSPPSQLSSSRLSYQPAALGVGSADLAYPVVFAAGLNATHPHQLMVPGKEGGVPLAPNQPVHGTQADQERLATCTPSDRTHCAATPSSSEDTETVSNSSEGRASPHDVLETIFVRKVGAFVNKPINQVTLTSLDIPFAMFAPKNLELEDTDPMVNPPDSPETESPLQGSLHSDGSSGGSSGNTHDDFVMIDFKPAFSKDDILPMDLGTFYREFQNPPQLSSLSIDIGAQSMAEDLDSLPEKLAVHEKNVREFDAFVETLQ
UniProt Q9Y6K0, sequence (Q9Y6K0 whole entry, looked up): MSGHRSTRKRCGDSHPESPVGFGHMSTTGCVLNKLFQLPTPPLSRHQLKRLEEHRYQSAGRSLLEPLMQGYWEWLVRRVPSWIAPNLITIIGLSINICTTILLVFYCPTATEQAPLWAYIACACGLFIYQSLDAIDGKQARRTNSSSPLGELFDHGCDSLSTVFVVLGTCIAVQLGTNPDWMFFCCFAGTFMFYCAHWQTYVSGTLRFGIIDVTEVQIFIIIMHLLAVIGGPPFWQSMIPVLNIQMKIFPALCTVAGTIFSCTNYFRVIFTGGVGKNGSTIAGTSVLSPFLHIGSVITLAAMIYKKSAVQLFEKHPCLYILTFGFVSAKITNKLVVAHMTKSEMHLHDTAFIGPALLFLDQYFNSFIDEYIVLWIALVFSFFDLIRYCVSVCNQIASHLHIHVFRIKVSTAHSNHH
UniProt O14965, sequence (O14965 whole entry, looked up): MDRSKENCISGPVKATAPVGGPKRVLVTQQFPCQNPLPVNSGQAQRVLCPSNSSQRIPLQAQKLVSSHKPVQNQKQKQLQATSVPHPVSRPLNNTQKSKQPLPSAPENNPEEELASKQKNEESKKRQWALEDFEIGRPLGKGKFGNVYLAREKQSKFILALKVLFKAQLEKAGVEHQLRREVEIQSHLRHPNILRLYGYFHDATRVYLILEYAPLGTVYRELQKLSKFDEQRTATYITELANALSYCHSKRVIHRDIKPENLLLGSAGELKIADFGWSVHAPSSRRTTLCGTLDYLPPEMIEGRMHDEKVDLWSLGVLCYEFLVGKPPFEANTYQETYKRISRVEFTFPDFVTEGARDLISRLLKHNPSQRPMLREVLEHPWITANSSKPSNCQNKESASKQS

CEPT1 (UniProt Q9Y6K0): the log2 fold change is -0.031 in assay [1]; 0.006 in assay [2]; 0.08 in assay [3]; -0.006 in assay [4]; 0.042 in assay [5]; -0.079 in assay [6]. In addition, the log2 fold change in assay [7] was -0.102; in assay [8], 0.084; in assay [9], 0.037; in assay [10], -0.008.

For the target AURKA (UniProt O14965), the log2 fold change in assay [1] was 0.088; in [2], 0.068; in assay [3] it was 0.763 (active); in [4], -0.062; in assay [5], -0.015; in assay [6], -0.009. In addition, the log2 fold change in [7] is 0.719 (active); in assay [8] it was 0.096; in [9], 0.008; in assay [10] it was 0.028.

With C8orf37 (UniProt Q96NL8), the log2 fold change in [1] was 0.081; in [2], -0.061; in assay [3], -0.062; in [4], 0.058; in assay [5] it was -0.043; in assay [6], -0.075. The log2 fold change in assay [7] is 0.225; in assay [8], 0.166; in assay [9], -0.06; in assay [10], 0.072.

Regarding ATXN2 (UniProt Q99700), the log2 fold change was 0.007 in assay [1]; -0.004 in assay [2]; 0.012 in [3]; 0.057 in [4]; 0.001 in assay [5]; 0.022 in assay [6]. The log2 fold change in [7] was 0.005; in assay [8], -0.03; in assay [9], -0.014; in assay [10], 0.052.

ATRIP (UniProt Q8WXE1): the log2 fold change in assay [1] was 0.174; in [2], 0.002; in assay [3] it was -0.036; in assay [4], -0.281 (active); in assay [5], -0.06; in [6] it was -0.013. The log2 fold change in assay [7] is 0.031; in assay [8], -0.001; in assay [9], 0.048; in assay [10], 0.002.

Regarding CD63 (UniProt P08962), the log2 fold change in assay [1] was -0.079; in assay [2], 0.084; in [3], 0.037; in assay [4], -0.036; in assay [5], 0.023; in [6], -0.011. Further, the log2 fold change in [7] was -0.593 (active); in assay [8] it was 0.175; in assay [9] it was 0.073; in assay [10] it was 0.057.

As to ATP13A1 (UniProt Q9HD20), the log2 fold change in [1] is -0.006; in [2], 0.013; in assay [3] it was -0.006; in [4], 0.023; in [5], -0.036; in [6], 0.067. Further, the log2 fold change is 0.004 in assay [7], -0.343 (active) in assay [8], 0.012 in [9] and -0.012 in assay [10].

Consider CDC40 (UniProt O60508), for which the log2 fold change in assay [1] was 0.01; in assay [2], 0.013; in assay [3] it was -0.016; in [4] it was -0.105; in assay [5], -0.001; in assay [6] it was 0.034. Besides, the log2 fold change in assay [7] is -0.006; in assay [8], 0.046; in assay [9] it was -0.056; in [10] it was -0.049.

Consider CEP120 (UniProt Q8N960), for which the log2 fold change was 0.052 in [1]; -0.098 in [2]; 0.033 in [3]; -0.411 in assay [4]; 0.029 in assay [5]; -0.134 in assay [6]. Moreover, the log2 fold change in assay [7] is -0.233; in assay [8] it was 0.119; in [9], 0.008; in assay [10] it was 0.034.

For ATG13 isoform 2 (UniProt O75143), the log2 fold change in assay [1] is -0.05; in assay [2] it was 0.042; in assay [3], 0.024; in assay [4], 0.036; in assay [5] it was 0.007; in [6], 0.015. Moreover, the log2 fold change was -0.281 (active) in assay [7], 0.077 in [8], 0.005 in [9] and 0.053 in assay [10].

On to CDKN1B (UniProt P46527), for which the log2 fold change in [1] is -0.12; in [2], 0.004; in assay [3], -0.032; in assay [4] it was 0.063; in assay [5] it was -0.039; in [6], 0.099. Further, the log2 fold change is 0.118 in assay [7], -0.119 in [8], -0.012 in [9] and 0.015 in assay [10].

Consider CDAN1 (UniProt Q8IWY9), for which the log2 fold change in [1] is -0.047; in assay [2], 0.004; in assay [3], 0.014; in assay [4], -0.093; in assay [5], -0.034; in assay [6], 0.031. The log2 fold change is -0.03 in assay [7], -0.012 in assay [8], 0.002 in assay [9] and -0.005 in assay [10].

With ATAD1 (UniProt Q8NBU5), the log2 fold change in [1] was 0.052; in assay [2], -0.072; in assay [3], -0.008; in assay [4] it was 0.024; in [5] it was -0.018; in assay [6], -0.041. Further, the log2 fold change is -0.04 in [7], -0.03 in assay [8], -0.031 in [9] and 0.06 in [10].

For the target BMS1 (UniProt Q14692), the log2 fold change in assay [1] is -0.038; in [2], 0.023; in assay [3] it was 0.127; in [4], -0.027; in [5] it was -0.018; in assay [6], 0.012. The log2 fold change was -0.054 in [7], 0.006 in assay [8], -0.004 in assay [9] and 0.005 in assay [10].

For the target CDK11B (UniProt P21127), the log2 fold change in assay [1] was 0.025; in [2] it was 0.002; in assay [3], 0.022; in assay [4], -0.087; in assay [5] it was -0.057; in assay [6], 0.029. Further, the log2 fold change in assay [7] is -0.047; in assay [8] it was -0.048; in assay [9], -0.024; in [10] it was 0.01.

The values above are taken from the supplement of paper PMC10849652.
